A selection: hits, their analogues and other compounds. The true share with any hit is near 5.8%.
TRPV1 potentiator: potentiators of human vanilloid receptor 1 (TRPV1); 0.02% of 320,000 active; potentiation, % at 8.33 µM; AID 540277; TRPV1-expressing cells, Fluo-8 calcium influx, capsaicin EC20 potentiation; in the data active = potentiation above about 80%; inconclusive = between about 30% and that limit; also: 0% is about no effect
Target sequence (Q8NER1 whole entry, looked up): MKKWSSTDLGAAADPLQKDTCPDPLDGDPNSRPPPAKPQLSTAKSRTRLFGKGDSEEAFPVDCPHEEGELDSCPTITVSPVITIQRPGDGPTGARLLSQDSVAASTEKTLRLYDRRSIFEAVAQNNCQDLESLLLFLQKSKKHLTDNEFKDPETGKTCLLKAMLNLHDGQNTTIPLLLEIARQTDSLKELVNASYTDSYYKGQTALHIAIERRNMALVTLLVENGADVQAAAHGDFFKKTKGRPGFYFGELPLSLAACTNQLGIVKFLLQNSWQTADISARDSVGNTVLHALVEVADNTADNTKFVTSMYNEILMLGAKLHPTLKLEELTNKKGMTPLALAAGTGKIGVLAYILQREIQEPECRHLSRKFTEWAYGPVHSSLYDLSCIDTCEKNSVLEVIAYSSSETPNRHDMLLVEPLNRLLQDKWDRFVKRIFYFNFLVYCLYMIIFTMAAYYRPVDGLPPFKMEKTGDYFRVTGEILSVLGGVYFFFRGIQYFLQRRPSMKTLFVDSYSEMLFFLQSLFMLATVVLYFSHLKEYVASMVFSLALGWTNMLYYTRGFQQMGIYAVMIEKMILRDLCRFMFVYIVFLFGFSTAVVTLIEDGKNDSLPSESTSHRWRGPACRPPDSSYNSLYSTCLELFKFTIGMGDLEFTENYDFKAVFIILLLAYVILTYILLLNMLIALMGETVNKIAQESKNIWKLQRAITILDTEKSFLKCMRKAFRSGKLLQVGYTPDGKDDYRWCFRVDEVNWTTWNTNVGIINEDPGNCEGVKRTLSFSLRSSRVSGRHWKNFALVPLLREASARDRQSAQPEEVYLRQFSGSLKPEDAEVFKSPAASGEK
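Cells expressing TRPV1 were dye-loaded with Fluo-8 and read kinetically: 10 s baseline, 3 min after compound (agonist portion), then 2 min after EC20 capsaicin (allosteric enhancer portion). Calcium-bound dye fluorescence at 480/520 nm.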
uPA surface inh: cell surface uPA generation inhibition | AID 540303 | 0.31% of 330,000 active | Potency, µM (doses to about 38.3 µM), inactives show top-dose activity change, negative = inhibition, actives largely listed as inhibitors | cell surface uPA generation assay, qHTS; active = well fitted inhibition curve with a large enough effect; inconclusive = small, poorly fitted or top-dose-only effect; inactive = no such curve, though single readings can be large or run the other way; tested in mouse RAW 264.7 cells; also: potency is read from the fitted curve at half-maximal effect; % is scaled to controls: 0 for no effect and ±100 for the full control effect; nearly all actives have a fitted effect of over 55% in size
RORgamma inh: blocks mouse ROR gamma transcriptional activity; Drosophila S2 Gal4-RORgamma UAS-luciferase reporter, 20 h; Potency, µM (highest dose often 53.6 µM), for the others: top-dose activity change, negative = inhibition, hits mostly inhibitors; 5.4% of 310,000 active; AID 2551; also: potency is read from the fitted curve at half-maximal effect; % is scaled to controls: 0 for no effect and ±100 for the full control effect; nearly all actives have a fitted effect of over 60% in size
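Using a luciferase readout, inhibitors were identified by reduced reporter activity in Drosophila cells coexpressing a copper-inducible Gal4–ROR gamma fusion and UAS-driven Photinus luciferase, incubated 20 hr after 700 uM copper sulfate.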
VP16 counter: inhibits Gal4-VP16 luciferase reporter, ROR gamma counter-screen. Drosophila S2 Gal4-VP16 UAS-luciferase, luminescence, 20 h. Potency, µM (highest dose often 53.6 µM), without a hit: at the highest dose activity, negative = inhibition, most hits filed as inhibitors. 3.5% of 310,000 active;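 also: Gal4-VP16 expression switched on by copper sulfate through the metallothionein promoter; potency is read from the fitted curve at half-maximal effect; % is scaled to controls: 0 for no effect and ±100 for the full control effect; nearly all actives have a fitted effect of over 50% in size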
TRPV1 agonist: human TRPV1 agonism; AID 540275; activation, % at 8.33 µM; 0.19% of 320,000 active; TRPV1-expressing cells, Fluo-8 calcium influx, agonist mode; Q8NER1; in the data active = activation above about 80%; inconclusive = between about 30% and that limit; also: 0% is about no effect
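Fluo-8 calcium influx in TRPV1-expressing cells, kinetic read (ex 480/em 520 nm). Compound added and read 3 min for agonist activity, followed by capsaicin at EC20 final and 2 min further read for enhancement.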
Starred values were filed as active, the others as inactive; ? = inconclusive; · = not tested or not shown; [ ] = another dose, or the depositor's remark. Unless noted, calls follow the shape of the dose curve; as a rule, active = well fitted curve in the direction sought with a large enough effect; inconclusive = small, poorly fitted or top-dose-only effect, or another doubt; inactive = no such curve, though single readings can be large; an effect the other way counts as inactive or inconclusive.

SMILES | TRPV1 potentiator | uPA surface inh | RORgamma inh | VP16 counter | TRPV1 agonist
COc1cccc(-c2cc(C(=O)Nc3cccc(O)c3)no2)c1 | -17 | · | 0.89µM* | 2.5µM* | ?
CCCCCCN(C(=O)CCCCCN1C(=O)NC(C2CC2)C(C(=O)OCc2ccccc2)=C1C)C(C(=O)NCCCC)c1ccc(OCC(=O)OC)c(C(=O)OC)c1 (stereo not drawn) | · | · | 9% | -6% | ·
CC1CC(C)CN(CCCNC(=O)c2ccc3c(c2)N(Cc2ccccc2)C(=O)c2ccccc2S3=O)C1 (stereo not drawn) | 8 | ? | 11µM* | -17% | -11
CC(=O)Nc1cc2nn(-c3ccccc3)nc2cc1C | 1 | 5µM* | ? | ? | -2
COc1ccc(C(=O)NC23CC4CC(CC(C4)C2)C3)cc1OC | -7 | -10% | -17%[1.91 µM] | 9% | 5
CN(CC(=O)Nc1ccc(N2CCOCC2)cc1)C(=O)CSc1ccc(Br)cc1 | -4 | 11% | 21% | 4% | -4
Cc1ccn(Cc2n[nH]c(=S)n2Cc2ccccc2)n1 | 28 | 4% | -40% | -10% | -3
Cc1ccc(S(=O)(=O)ON2C(=O)c3ccccc3C2=O)c(C)c1 | 0 | -12% | 20µM* | ? | -2
Cc1ccc(C(=O)NN=C2CCCCCC2)s1 | -11 | -5% | ? | -10% | 0
S=c1[nH]nc(-c2ccccc2)n1/N=C/c1cccc(Cl)c1 | -7 | ? | 5.6µM* | 4.5µM* | 14
O=C(Nc1ccc(Cl)cc1)c1csc(-c2ccncc2)n1 | -10 | -2% | 40% | 2% | 26
CC(=O)Nc1ccc(Nc2nc(C)c([N+](=O)[O-])c(Nc3ccccc3)n2)cc1 | 1 | -12% | ? | 13µM* | 4
COc1ccc(/C=N/NC(=O)c2ccc(CN3c4cccc5cccc(c45)S3(=O)=O)cc2)cc1 | 7 | 3% | -21% | 1% | -3
CC(=O)c1cn(CCOc2ccc(F)cc2)c2ccccc12 | 7 | -24% | ? | ? | -1
CNC(=S)Nc1cccc(Cl)c1C | -1 | -1% | 13µM* | ? | 2
O=C(NCCc1ccc(Cl)cc1)C1CCC(CNc2nc(=S)[nH]c3ccccc23)CC1 (stereo not drawn) | 4 | 2% | 11µM* | ? | -2
NCCCC[C@H](NC(=O)CNC(=O)[C@@H]1CCCN1C(=O)[C@H](Cc1ccc(O)cc1)NC(=O)CN)C(=O)N[C@@H](Cc1ccccc1)C(=O)O | · | · | 7% | -3% | ·
CC(SC1=NCCS1)C(=O)Nc1nnc(-c2ccc(Cl)cc2)s1 (stereo not drawn) | 8 | -5% | 5µM* | 8.9µM* | 5
Cc1ccc(C(=O)N/N=C\c2ccc(-c3ccc(Cl)c(Cl)c3)o2)cn1 | 11 | -10% | ? | ? | 6
C=CCOc1ccc(C(=O)Nc2ncn[nH]2)cc1 | 17 | -6% | 11µM* | -11% | -10
Cc1nn(Cc2ccccc2)c(C)c1/C=N/NC(=O)c1ccccc1O | -6 | 1% | 11µM* | 18µM* | 5
O=C(CSc1nnc(NC(=O)c2ccccc2)s1)NCc1ccco1 | 21 | -17% | ? | ? | -2
Cc1cccc2nc(CSc3nnc4ccccn34)cn12 | -15 | 0% | 11µM* | ? | 1
S=c1[nH]nc(-c2ccc3ccccc3n2)n1-c1ccc(Cl)cc1 | 15 | 1% | 1.1µM* | 1.4µM* | 2
CCc1ccc(C2(O)CC(C(F)(F)F)=NN2C(=O)Cc2ccc([N+](=O)[O-])cc2)cc1 (stereo not drawn) | -12 | 2% | ? | -5% | 27
SMILES | TRPV1 potentiator | uPA surface inh | RORgamma inh | VP16 counter | TRPV1 agonist
Cc1ccc2nc(NC(=O)c3ccc(N4C(=O)CCC4=O)cc3)sc2c1 | -6 | -1% | 3% | -3% | 3
CCCN(CCC)C(=O)SCC | · | · | 14% | 7% | ·
CCS(=O)(=O)c1ncc(Cl)c(C(=O)Nc2ccc(S(=O)(=O)N3CCCC(C)C3)cc2)n1 (stereo not drawn) | 9 | 3% | ? | 3.5µM* | 2
Cc1cccc(C)c1-n1c(C)cc(/C=N/NC(N)=S)c1C | -2 | -4% | 0.89µM* | 0.79µM* | -3
Cc1ccc(CSCC(=O)NCc2ccc(F)cc2)cc1 | -2 | 5% | 7% | 3% | 82*
Cc1nc(N=Nc2cc(S(=O)(=O)O)ccc2S(=O)(=O)O)c(COP(=O)(O)O)c(C=O)c1O | · | · | 3% | -2% | ·
COC(=O)c1ccc(/C=N/Nc2nc(C)c(C)s2)cc1 | · | -1% | -69% | ? | ·
CC(C)C[C@H](NC(=O)[C@H](CO)NC(=O)[C@@H]1CCCN1C(=O)[C@H](Cc1ccc(O)cc1)NC(=O)[C@H](CC(C)C)NC(=O)[C@H](CC(C)C)NC(=O)[C@@H]1CCCN1C(=O)[C@@H](NC(=O)[C@H](CO)NC(=O)[C@H](CO)NC(=O)[C@H](CO)NC(=O)[C@H](CO)NC(=O)[C@@H]1CCCN1C(=O)[C@@H](NC(=O)[C@@H](N)CO)C(C)C)[C@@H](C)O)C(=O)N[C@@H](C)C(=O)N[C@@H](CC(C)C)C(=O)N1CCC[C@H]1C(=O)N[C@@H](C)C(=O)N1CCC[C@H]1C(=O)O | · | · | 8% | -5% | ·
C=CC[C@H](CC(=O)N(CCO)Cc1ccccc1)C(=O)N[C@H](C)COC(=O)[C@@H](CC=C)CC(=O)OC(C)(C)C | · | 7% | · | · | ·

Screens as filed in PubChem.
